The supplement of paper PMC10037445
The full ranking holds about 2,900 compounds; the median of “NF-kB SEAP reporter activity, fold change vs agonist alone” is about 0.99, and the highest 2% start at about 2.6. The list comes from a sample in which the highest values are over-represented; it also holds similar structures and randomly drawn compounds.

Experiments:
RAW-Dual [1] = test: NF-kB SEAP reporter activity, fold change vs agonist alone; cytotoxicity flag (confluency mask): not cytotoxic; higher = enhanced NF-kB activity
How it was run: (§1)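 RAW-Dual macrophages (50,000 cells/well in DMEM, 384-well plates) received 50 nL of library stock by pin tool, then a PRR agonist 1 h later, and were kept at 37 °C, 5% CO2. After 20 hours, supernatant was read for IRF by QuantiLuc luminescence and for NF-κB by QuantiBlue absorbance at 620 nm. Reporter activity is fold change over agonist-alone wells. Cytotoxic wells had IncuCyte confluency below 70% of agonist controls in both mask sets.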

RAW-Dual [2] = test: NF-kB SEAP reporter activity, fold change vs agonist alone; higher = enhanced NF-kB activity
How it was run: as §1

RAW-Dual [3] = test: NF-kB SEAP reporter activity, fold change vs agonist alone; cytotoxicity flag (confluency mask): cytotoxic (confluency <70% of control); higher = enhanced NF-kB activity
How it was run: as §1

[4] = agonist: ODN 1826 (TLR9) 0.5 ug/mL
[5] = agonist: Pam2CSK4 (TLR2/6) 0.1 ug/mL
[6] = agonist: Pam3CSK4 (TLR2/1) 0.1 ug/mL
[7] = library stock concentration (final ~1000-fold dilution): 10 mM, cytotoxicity flag (confluency mask): not cytotoxic, agonist: MPLA (TLR4) […]
[8] = library stock concentration (final ~1000-fold dilution): 10 mM, cytotoxicity flag (confluency mask): not cytotoxic, agonist: Imiquimod (TLR7) […]
[9] = library stock concentration (final ~1000-fold dilution): 10 mM, cytotoxicity flag (confluency mask): cytotoxic (confluency <70% of control), agonist: Imiquimod (TLR7) […]
[10] = library stock concentration (final ~1000-fold dilution): 10 mM, cytotoxicity flag (confluency mask): cytotoxic (confluency <70% of control), agonist: MPLA (TLR4) […]
[11] = library stock concentration (final ~1000-fold dilution): 2 mM, cytotoxicity flag (confluency mask): not cytotoxic, agonist: Imiquimod (TLR7) […]
[12] = library stock concentration (final ~1000-fold dilution): 2 mM, cytotoxicity flag (confluency mask): not cytotoxic, agonist: MPLA (TLR4) […]

In the case of `C=CC1(C)CC(OC(=O)CSCCN(CC)CC)C2(C)C(C)CCC3(CCC(=O)C32)C(C)C1O` (configuration not stated) (library stock concentration (final ~1000-fold dilution): 10 mM), the “NF-kB SEAP reporter activity” value (RAW-Dual [1]; agonist: LPS (TLR4) 0.1 ug/mL) is reported as 1.56, the “NF-kB SEAP reporter activity” value (RAW-Dual [1]; [4]) is reported as 0.725 and the “NF-kB SEAP reporter activity” value (RAW-Dual [1]; [5]) is reported as 1.11. The “NF-kB SEAP reporter activity” value (RAW-Dual [1]; [6]) was 0.934.

`C=CC1(C)CC(OC(=O)CSCCN(CC)CC)C2(C)C(C)CCC3(CCC(=O)C32)C(C)C1O` (configuration not stated) was tested, and the “NF-kB SEAP reporter activity” value (RAW-Dual [2]; [7]) was 1.12.

With `Cc1sc2c(c1C)C(c1ccc(Cl)cc1)=NC(CC(=O)NCCCCNC(=O)COc1cccc3c1C(=O)N(C1CCC(=O)NC1=O)C3=O)c1nnc(C)n1-2` (configuration not stated) (library stock concentration (final ~1000-fold dilution): 10 mM) the “NF-kB SEAP reporter activity” value (RAW-Dual [3]; agonist: LPS (TLR4) 0.1 ug/mL) was 7.56, the “NF-kB SEAP reporter activity” value (RAW-Dual [3]; [4]) was 3.05 and the “NF-kB SEAP reporter activity” value (RAW-Dual [3]; [5]) was 1.99. The “NF-kB SEAP reporter activity” value (RAW-Dual [3]; [6]) was 3.03.

With `Nc1cccc2c1C(=O)N(C1CCC(=O)NC1=O)C2=O` (configuration not stated) the “NF-kB SEAP reporter activity” value (RAW-Dual [2]; [8]) was 1.6 and the “NF-kB SEAP reporter activity” value (RAW-Dual [2]; [7]) was 1.07.

For `Cc1sc2c(c1C)C(c1ccc(Cl)cc1)=N[C@@H](CC(=O)NCCCCCCCCNC(=O)COc1cccc3c1C(=O)N(C1CCC(=O)NC1=O)C3=O)c1nnc(C)n1-2` (some centres not stated) (library stock concentration (final ~1000-fold dilution): 10 mM), the “NF-kB SEAP reporter activity” value (RAW-Dual [3]; agonist: LPS (TLR4) 0.1 ug/mL) was 3.73, the “NF-kB SEAP reporter activity” value (RAW-Dual [3]; [4]) was 1.84 and the “NF-kB SEAP reporter activity” value (RAW-Dual [3]; [5]) was 1.74. For the same molecule, the “NF-kB SEAP reporter activity” value (RAW-Dual [3]; [6]) was 3.

`O=C1CCC(N2C(=O)c3ccccc3C2=O)C(=O)N1` (configuration not stated) (library stock concentration (final ~1000-fold dilution): 10 mM) was tested, and the “NF-kB SEAP reporter activity” value (RAW-Dual [1]; agonist: LPS (TLR4) 0.1 ug/mL) was 1.22, the “NF-kB SEAP reporter activity” value (RAW-Dual [1]; [4]) was 1.01 and the “NF-kB SEAP reporter activity” value (RAW-Dual [1]; [5]) was 0.95. For the same molecule, the “NF-kB SEAP reporter activity” value (RAW-Dual [1]; [6]) was 1.17.

With `Cc1sc2c(c1C)C(c1ccc(Cl)cc1)=N[C@@H](CC(=O)NCCCCCCCCNC(=O)COc1cccc3c1C(=O)N(C1CCC(=O)NC1=O)C3=O)c1nnc(C)n1-2` (some centres not stated) the “NF-kB SEAP reporter activity” value (RAW-Dual [2]; [9]) was 1.73 and the “NF-kB SEAP reporter activity” value (RAW-Dual [2]; [10]) was 2.44.

For `Cc1sc2c(c1C)C(c1ccc(Cl)cc1)=NC(CC(=O)NCCCCNC(=O)COc1cccc3c1C(=O)N(C1CCC(=O)NC1=O)C3=O)c1nnc(C)n1-2` (configuration not stated), the “NF-kB SEAP reporter activity” value (RAW-Dual [2]; [9]) was 1.89 and the “NF-kB SEAP reporter activity” value (RAW-Dual [2]; [10]) was 2.59.

`Nc1cccc2c1C(=O)N(C1CCC(=O)NC1=O)C2=O` (configuration not stated) (library stock concentration (final ~1000-fold dilution): 10 mM) was tested, and the “NF-kB SEAP reporter activity” value (RAW-Dual [1]; agonist: LPS (TLR4) 0.1 ug/mL) was 1.16, the “NF-kB SEAP reporter activity” value (RAW-Dual [1]; [4]) was 1.17 and the “NF-kB SEAP reporter activity” value (RAW-Dual [1]; [5]) was 1.08. For the same molecule, the “NF-kB SEAP reporter activity” value (RAW-Dual [1]; [6]) was 1.35.

`O=C1CCC(N2C(=O)c3ccccc3C2=O)C(=O)N1` (configuration not stated) was tested, and the “NF-kB SEAP reporter activity” value (RAW-Dual [2]; [8]) was 0.926 and the “NF-kB SEAP reporter activity” value (RAW-Dual [2]; [7]) was 0.792.

For `C/C=C1/C2C=C(C)CC1(N)c1ccc(=O)[nH]c1C2` (configuration not stated), the “NF-kB SEAP reporter activity” value (RAW-Dual [2]; [11]) was 0.822 and the “NF-kB SEAP reporter activity” value (RAW-Dual [2]; [12]) was 1.1.

With `C/C=C1/C2C=C(C)CC1(N)c1ccc(=O)[nH]c1C2` (configuration not stated) (library stock concentration (final ~1000-fold dilution): 2 mM) the “NF-kB SEAP reporter activity” value (RAW-Dual [1]; agonist: LPS (TLR4) 0.1 ug/mL) was 1.33, the “NF-kB SEAP reporter activity” value (RAW-Dual [1]; [4]) was 1.01 and the “NF-kB SEAP reporter activity” value (RAW-Dual [1]; [5]) was 1.14. For the same molecule, the “NF-kB SEAP reporter activity” value (RAW-Dual [1]; [6]) was 1.01.

With `CC1c2cccc(O)c2C(=O)C2=C(O)C3(O)C(=O)C(C(N)=O)=C(O)C(N(C)C)C3C(O)C21.CC1c2cccc(O)c2C(=O)C2=C(O)C3(O)C(=O)C(C(N)=O)=C(O)C(N(C)C)C3C(O)C21.CCO.Cl.Cl.O` (configuration not stated) (library stock concentration (final ~1000-fold dilution): 10 mM) the “NF-kB SEAP reporter activity” value (RAW-Dual [1]; agonist: LPS (TLR4) 0.1 ug/mL) was 1.6, the “NF-kB SEAP reporter activity” value (RAW-Dual [1]; [4]) was 0.969 and the “NF-kB SEAP reporter activity” value (RAW-Dual [1]; [5]) was 1.26. For the same molecule, the “NF-kB SEAP reporter activity” value (RAW-Dual [1]; [6]) was 0.938.

For `CC1c2cccc(O)c2C(=O)C2=C(O)C3(O)C(=O)C(C(N)=O)=C(O)C(N(C)C)C3C(O)C21.CC1c2cccc(O)c2C(=O)C2=C(O)C3(O)C(=O)C(C(N)=O)=C(O)C(N(C)C)C3C(O)C21.CCO.Cl.Cl.O` (configuration not stated), the “NF-kB SEAP reporter activity” value (RAW-Dual [2]; [8]) was 0.998 and the “NF-kB SEAP reporter activity” value (RAW-Dual [2]; [7]) was 1.13.

With `O=C(O)/C(S)=C/c1c[nH]c2ccc(F)cc12` the “NF-kB SEAP reporter activity” value (RAW-Dual [2]; [8]) was 0.865 and the “NF-kB SEAP reporter activity” value (RAW-Dual [2]; [7]) was 1.08.

With `O=C(O)/C(S)=C/c1c[nH]c2ccc(F)cc12` (library stock concentration (final ~1000-fold dilution): 10 mM) the “NF-kB SEAP reporter activity” value (RAW-Dual [1]; agonist: LPS (TLR4) 0.1 ug/mL) was 0.886, the “NF-kB SEAP reporter activity” value (RAW-Dual [1]; [4]) was 0.864 and the “NF-kB SEAP reporter activity” value (RAW-Dual [1]; [5]) was 0.988. For the same molecule, the “NF-kB SEAP reporter activity” value (RAW-Dual [1]; [6]) was 0.934.

In the case of `COC(=O)C1=C(C)NC(C)=C(C(=O)OCCN2CCN(C(c3ccccc3)c3ccccc3)CC2)C1c1cccc([N+](=O)[O-])c1.Cl.Cl` (configuration not stated), the “NF-kB SEAP reporter activity” value (RAW-Dual [2]; [8]) is reported as 0.58 and the “NF-kB SEAP reporter activity” value (RAW-Dual [2]; [7]) is reported as 0.873.

For `COC(=O)C1=C(C)NC(C)=C(C(=O)OCCN2CCN(C(c3ccccc3)c3ccccc3)CC2)C1c1cccc([N+](=O)[O-])c1.Cl.Cl` (configuration not stated) (library stock concentration (final ~1000-fold dilution): 10 mM), the “NF-kB SEAP reporter activity” value (RAW-Dual [1]; agonist: LPS (TLR4) 0.1 ug/mL) was 0.834, the “NF-kB SEAP reporter activity” value (RAW-Dual [1]; [4]) was 0.364 and the “NF-kB SEAP reporter activity” value (RAW-Dual [1]; [5]) was 0.241. The “NF-kB SEAP reporter activity” value (RAW-Dual [1]; [6]) was 0.405.

In the case of `CN(C)CCOC(c1ccccc1)c1ccccc1.Cl` (library stock concentration (final ~1000-fold dilution): 10 mM), the “NF-kB SEAP reporter activity” value (RAW-Dual [1]; agonist: LPS (TLR4) 0.1 ug/mL) is reported as 1.27, the “NF-kB SEAP reporter activity” value (RAW-Dual [1]; [4]) is reported as 0.728 and the “NF-kB SEAP reporter activity” value (RAW-Dual [1]; [5]) is reported as 0.917. For the same molecule, the “NF-kB SEAP reporter activity” value (RAW-Dual [1]; [6]) was 1.1.

For `CN(C)CCOC(c1ccccc1)c1ccccc1.Cl`, the “NF-kB SEAP reporter activity” value (RAW-Dual [2]; [8]) was 1.39 and the “NF-kB SEAP reporter activity” value (RAW-Dual [2]; [7]) was 0.886.

For `Cl.Cn1cc(C(=O)C2CCc3nc[nH]c3C2)c2ccccc21` (configuration not stated) (library stock concentration (final ~1000-fold dilution): 10 mM), the “NF-kB SEAP reporter activity” value (RAW-Dual [1]; agonist: LPS (TLR4) 0.1 ug/mL) was 1.01, the “NF-kB SEAP reporter activity” value (RAW-Dual [1]; [4]) was 0.67 and the “NF-kB SEAP reporter activity” value (RAW-Dual [1]; [5]) was 0.928. The “NF-kB SEAP reporter activity” value (RAW-Dual [1]; [6]) was 0.877.

With `Cl.Cl.Cn1cc(CNCC2CCN(c3ncc(C(=O)NO)cn3)CC2)c2ccccc21` the “NF-kB SEAP reporter activity” value (RAW-Dual [2]; [9]) was 2.52 and the “NF-kB SEAP reporter activity” value (RAW-Dual [2]; [10]) was 2.65.

`Cn1cc(CC(N)C(=O)O)c2ccccc21` (configuration not stated) was tested, and the “NF-kB SEAP reporter activity” value (RAW-Dual [2]; [11]) was 0.994 and the “NF-kB SEAP reporter activity” value (RAW-Dual [2]; [12]) was 1.05.

For `Cl.Cn1cc(C(=O)C2CCc3nc[nH]c3C2)c2ccccc21` (configuration not stated), the “NF-kB SEAP reporter activity” value (RAW-Dual [2]; [8]) was 0.775 and the “NF-kB SEAP reporter activity” value (RAW-Dual [2]; [7]) was 0.816.

In the case of `Cn1cc(CC(N)C(=O)O)c2ccccc21` (configuration not stated) (library stock concentration (final ~1000-fold dilution): 2 mM), the “NF-kB SEAP reporter activity” value (RAW-Dual [1]; agonist: LPS (TLR4) 0.1 ug/mL) is reported as 1.05, the “NF-kB SEAP reporter activity” value (RAW-Dual [1]; [4]) is reported as 1.22 and the “NF-kB SEAP reporter activity” value (RAW-Dual [1]; [5]) is reported as 1.19. For the same molecule, the “NF-kB SEAP reporter activity” value (RAW-Dual [1]; [6]) was 1.05.

In the case of `Cl.Cl.Cn1cc(CNCC2CCN(c3ncc(C(=O)NO)cn3)CC2)c2ccccc21` (library stock concentration (final ~1000-fold dilution): 10 mM), the “NF-kB SEAP reporter activity” value (RAW-Dual [3]; agonist: LPS (TLR4) 0.1 ug/mL) is reported as 7.01, the “NF-kB SEAP reporter activity” value (RAW-Dual [3]; [4]) is reported as 1.95 and the “NF-kB SEAP reporter activity” value (RAW-Dual [3]; [5]) is reported as 1.13. The “NF-kB SEAP reporter activity” value (RAW-Dual [3]; [6]) was 1.93.
